Sm TGR inh = qHTS Assay for the Inhibitors of Schistosoma Mansoni Peroxiredoxins; purified TGR, DTNB reduction, TNB absorbance 405 nm; Schistosoma mansoni thioredoxin glutathione reductase (TGR), Q962Y6; Potency, µM (titrated, usually from 114 µM), for the others: at the highest dose activity change, negative = inhibition, actives largely listed as inhibitors; hit rate 3% among 360,000; note: potency is the fitted concentration of half-maximal effect; % is set by controls: 0 for no effect and ±100 for the full control effect; nearly all actives have a fitted effect of over 60% in size
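TGR 20 nM + NADPH 100 uM (dispensed conc.), cpd preinc 15 min RT; start with NADPH (500 uM addition) then DTNB (15 mM addition). Kinetic TNB absorbance, 405 nm filter. Four-parameter Hill fit across titration.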
FMDV inh = High Throughput Screening for Foot and Mouth Disease Virus Antivirals. hit rate 1.2% among 410,000. Potency, µM (series often up to 57.9 µM), without a hit: at the top dose activity change, negative = inhibition, most hits filed as inhibitors. AID 1159524, 2015. FMDV antiviral cell-based qHTS; calls by dose curve; tested in HEK293T cells; note: read-out not given here; potency is the fitted concentration of half-maximal effect; % is set by controls: 0 for no effect and ±100 for the full control effect; nearly all actives have a fitted effect of over 45% in size
RE007 growth inh = qHTS Assay for Inhibitors of the HIV-1 protein Vpr; S. pombe RE007 Vpr strain, BacTiter-Glo ATP luminescence, 24 h; AID 651644, 2012; hit rate 0.21% among 360,000; Potency, µM (doses to about 92.2 µM), for inactives: at the highest dose activity change, negative = less growth, most hits filed as inhibitors; active = well fitted falling curve with a large enough effect; inconclusive = small, poorly fitted or top-dose-only effect; inactive = no such curve, though single readings can be large or run the other way; note: potency is the fitted concentration of half-maximal effect; % is set by controls: 0 for no effect and ±100 for the full control effect; nearly all actives have a fitted effect of over 50% in size
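Fission yeast RE007 carrying one integrated HIV-1 vpr copy, seeded at OD 0.01 in PMG+AL medium with 23 nL pinned compound. Grown 24 h at 30 degrees; viability read by BacTiter-Glo luminescence after 5 min.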
HCV inh = qHTS Assay for Inhibitors of Hepatitis C Virus (HCV); Huh7.5.1 HCVcc-Cre infection, luciferase reporter, 44 h; Potency, µM (series often up to 41.8 µM), inactives show top-dose activity change, negative = inhibition, actives largely listed as inhibitors; hit rate 3.4% among 340,000; AID 651820, 2012; note: potency is the fitted concentration of half-maximal effect; % is set by controls: 0 for no effect and ±100 for the full control effect
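Compounds are dispensed onto cells plated 4 h earlier at 1,000 per well, with HCVcc-Cre virus (about 0.5 moi) added next. Following 44 h of culture, luminescent signal is measured for 15 sec after 15 min with substrate at room temperature.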
Marburg entry inh = qHTS for inhibitors of binding or entry into cells for Marburg Virus. Marburg virus pseudotyped entry inhibition, cell reporter. Potency, µM (titrated, usually from 37.8 µM), for inactives: top-dose activity change, negative = inhibition, actives largely listed as inhibitors. hit rate 1.8% among 300,000. AID 540276, 2011; calls by dose curve; tested in HEK293 cells; note: potency is the fitted concentration of half-maximal effect; % is set by controls: 0 for no effect and ±100 for the full control effect
LASV entry inh = qHTS for Inhibitors of binding or entry into cells for Lassa Virus; Lassa virus pseudotype entry inhibition, cell reporter; Potency, µM (series often up to 37.9 µM), without a hit: at the highest dose activity change, negative = inhibition, hits mostly inhibitors; hit rate 1.2% among 300,000; AID 540256, 2011; calls by dose curve; tested in HEK293 cells; note: potency is the fitted concentration of half-maximal effect; % is set by controls: 0 for no effect and ±100 for the full control effect; nearly all actives have a fitted effect of over 50% in size
G2M arrest HeLa = Cell cycle validation with wells to cells screening paradigm | hit rate 60% among 25 | HeLa cell cycle G2/M arrest, Hoechst DNA content imaging | AID 2441, 2010 | shares compounds with Marburg entry inh | Potency, µM, hits mostly inhibitors
WI-38 cytotox = High Content Assay for Compounds that inhibit the Assembly of the Perinucleolar Compartment: WI-38 Cytotoxicity; Potency, µM (series often up to 46.1 µM), for the others: top-dose activity change, negative = cytotoxicity, usual class: inhibitors; shares compounds with Marburg entry inh; 120 tested, under 10 active; AID 2729, 2010; WI-38 normal lung fibroblasts, ATPLite luminescence ATP viability, 24 h
PNC inh conf = High Content Assay for Compounds that inhibit the Assembly of the Perinucleolar Compartment: Confirmation of PNC Inhibition; shares compounds with Marburg entry inh; PC3M PTB-GFP, PNC prevalence imaging, 16 h; Potency, µM (doses to about 46.1 µM), without a hit: at the highest dose activity, negative = PNC inhibition, most hits filed as inhibitors; hit rate 50% among 120; AID 2730, 2010
PC3M casp3-7 = High Content Assay for Compounds that inhibit the Assembly of the Perinucleolar Compartment: PC3M Caspase 3/7 Activation; 120 tested, under 10 active; shares compounds with Marburg entry inh; PC3M-GFP caspase 3/7 activation, luminescence, 24 h; AID 2731, 2010; activity change, positive = activation, % at 46.1 µM
HCV inh confirm = qHTS Assay for Inhibitors of Hepatitis C Virus (HCV): Confirmation Assay for Cherry-picked Compounds; shares compounds with HCV inh; HCVcc-Cre infectious virus cell assay, luciferase, inhibition; Potency, µM (series often up to 41.8 µM), without a hit: at the highest dose activity, negative = inhibition, usual class: inhibitors; hit rate 78% among 640; note: potency is the fitted concentration of half-maximal effect; nearly all actives have a fitted effect of over 80% in size
HCV host tox = qHTS Assay for Inhibitors of Hepatitis C Virus (HCV): Cytotoxicity Counterscreen for Cherry-picked Compounds; shares compounds with HCV inh; hit rate 22% among 640; Potency, µM (highest dose often 41.8 µM), for the others: top-dose activity change, negative = cytotoxicity, actives largely listed as inhibitors; HCV host cell line cytotoxicity counterscreen;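 note: potency is the fitted concentration of half-maximal effect; 44 h compound exposure; % is set by controls: 0 for no effect and ±100 for the full control effect; nearly all actives have a fitted effect of over 55% in size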
* = called active by the depositor; [ ] = dose if it differs, or a comment. Hits are enriched below; roughly 7.2% of the tested compounds scored in any of these assays. Unless noted, calls come from the whole dose curve; as a rule, active = well fitted curve in the direction sought with a large enough effect; inconclusive = small, poorly fitted or top-dose-only effect, or another doubt; inactive = no such curve, though single readings can be large; an effect the other way counts as inactive or inconclusive.

Screening CCOc1ccc(NC(=O)CN2CCN(CC(=O)Nc3ccc(C(N)=O)cc3)CC2)cc1 returned Sm TGR inh inconclusive, FMDV inh 7%, RE007 growth inh -5% and HCV inh 8%.
Screening c1ccc(-c2nn(-c3ccccc3)[n+](-c3ccccc3)n2)cc1 returned FMDV inh inconclusive, RE007 growth inh inconclusive, HCV inh 3.2µM*, Marburg entry inh inconclusive, LASV entry inh -26%, HCV inh confirm 25µM* and HCV host tox inconclusive.
O=C(Cc1cccs1)Nc1nc2c(s1)CCCC2 was read as Sm TGR inh -10%, FMDV inh 0%, RE007 growth inh inconclusive, HCV inh inconclusive, Marburg entry inh 0.58µM*, LASV entry inh 2.6µM*, WI-38 cytotox 8%, PNC inh conf 8.9µM* and PC3M casp3-7 -17.
CC(C)OCC(O)CN1CCN(CCN2C(=O)c3cccc4cccc(c34)C2=O)CC1 (stereo unspecified) was read as Sm TGR inh -2%, FMDV inh -18%, RE007 growth inh -6% and HCV inh inconclusive.
`CC(=O)Nc1cccc(Oc2ncnc3scc(-c4ccc(C)cc4)c23)c1` gave Sm TGR inh -2%, FMDV inh inconclusive, RE007 growth inh 14%, HCV inh inconclusive, Marburg entry inh -18%, LASV entry inh inconclusive, WI-38 cytotox 27%, PNC inh conf -1% and PC3M casp3-7 -5.
Cc1ccc(NC(=O)c2ccc(=O)[nH]n2)cc1C was read as Sm TGR inh 10%, FMDV inh 38%, RE007 growth inh -5%, HCV inh -3%, Marburg entry inh inconclusive and LASV entry inh 24%[46.1 µM].
Screening C[C@@H]1CN([C@H](C)CO)C(=O)CCCn2nncc2CO[C@H]1CN(C)C(=O)Cc1ccccc1 returned FMDV inh -21% and RE007 growth inh inconclusive.
For CCOC(=O)C1=C(CC)Nc2ccccc2N=C1NC(=O)c1oc2ccccc2c1C the results were Sm TGR inh 7%, FMDV inh -26%, RE007 growth inh 17%, HCV inh inconclusive, Marburg entry inh inconclusive, LASV entry inh inconclusive, HCV inh confirm 13µM* and HCV host tox 2%.
N#Cc1ccc(OC(=O)c2cc(-c3ccc(Cl)cc3)on2)cc1 was read as Sm TGR inh -3%, FMDV inh -15%, Marburg entry inh 22%[46.1 µM] and LASV entry inh 6%[46.1 µM].
O=C(N/N=C1\CCCc2c1[nH]c1ccc(Cl)cc21)c1ccncc1 was read as Sm TGR inh -19%, FMDV inh inconclusive, RE007 growth inh inconclusive, HCV inh 3.2µM*, Marburg entry inh 1%, HCV inh confirm 8.9µM* and HCV host tox inconclusive.
O=C(N/N=C/c1c(O)ccc2ccccc12)c1cccc(C(F)(F)F)c1 was read as Sm TGR inh 5%, FMDV inh inconclusive, RE007 growth inh -2%, HCV inh inconclusive, Marburg entry inh 2.6µM*, LASV entry inh inconclusive, WI-38 cytotox -18%, PNC inh conf inconclusive and PC3M casp3-7 8.
COc1ccccc1NC(=O)c1sc2nc(C)c(C(=O)Nc3ccc(C)cc3C)c(-c3cccs3)c2c1N was read as Sm TGR inh 4%, FMDV inh -15%, Marburg entry inh -21%[46.1 µM] and LASV entry inh -4%[46.1 µM].
For CN(CC(=O)NCCc1ccc(S(N)(=O)=O)cc1)Cc1ccc(Cl)cc1Cl the results were Sm TGR inh 1%, FMDV inh inconclusive, RE007 growth inh 5%, HCV inh 7.1µM*, Marburg entry inh inconclusive, LASV entry inh -17%, HCV inh confirm 8.9µM* and HCV host tox 18µM*.
For CCOC(=O)c1c(C)n(-c2ccc(C)cc2)c2ccc(OCC(O)CN3CCN(C)CC3)cc12 (stereo unspecified) the results were Sm TGR inh -5%, FMDV inh 8%, RE007 growth inh 0%, HCV inh inconclusive, Marburg entry inh inconclusive and LASV entry inh inconclusive.
`CC(C)(C)c1nc(SCC(=O)Nc2nc3c(s2)CCCC3)c2ccccc2n1` gave Sm TGR inh 15%, RE007 growth inh -5%, HCV inh inconclusive, Marburg entry inh 1µM*, LASV entry inh 1µM*, WI-38 cytotox -5%, PNC inh conf 7.1µM* and PC3M casp3-7 -11.
For C[C@]12Cc3cn4c(nc3C=C1CCC1C2CC[C@@]2(C)[C@H]1CC[C@@]2(O)C#N)nc1ccccc14 (stereo partly specified) the results were Marburg entry inh 10µM*, LASV entry inh 5.2µM* and G2M arrest HeLa inconclusive.
O=C(Nc1ccc(/C=C/c2nc3ccccc3o2)cc1)c1c(F)cccc1F was read as Sm TGR inh 0%, FMDV inh -14%, RE007 growth inh -4%, HCV inh 5.6µM*, Marburg entry inh inconclusive, LASV entry inh inconclusive, HCV inh confirm 4.4µM* and HCV host tox -32%.

Screening data from PubChem BioAssay.
